PubChem BioAssay AID1159580 (chemical genetic matrix, 2015)
Several values for one entry are separate records, joined by “and”; a condition that tells them apart may be missing. Identical values can stand only once. Hit rate of the full screen: of about 5,500 compounds, about 2,000 (36%) were called active. Another 18% or so got no clear call; they are omitted. Cut-off read from the data, not from the text of the source: active = normalized growth mostly below about 0.91 (no sharp cut-off); inconclusive = no clear call, values can overlap the other calls; inactive = mostly above about 0.92. This is one part of the list.

Assay: chemical genetic growth profiling, strain panel (AID 1159580);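 note: tested at 20 µM; growth read once vehicle control cultures reached saturation at 30 °C; 1 = growth at the plate median or of vehicle wells; lower values mean less growth of the strain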
Settings: S. cerevisiae deletion strains, growth OD

Measured: normalized growth

CC(C)NCC(O)COc1cccc2ccccc12 (stereo unspecified)
inactive: locus YAL013W, strain DEP1, active compounds read low 1.01 | locus YAL021C, strain ccr4, active compounds read low 0.971 | locus YAL026C, strain drs2, active compounds read low 1.03 | locus YAL030W, strain snc1, active compounds read low 1.02 | locus YAL040C, strain CLN3, active compounds read low 1.01 and 0.981 | locus YBL061C, strain skt5, active compounds read low 1.01 | locus YBR009C, strain hhf1, active compounds read low 1 | locus YBR023C, strain chs3, active compounds read low 1.01 | locus YBR171W, strain sec66, active compounds read low 1.01 | locus YBR231C, strain swc5, active compounds read low 1.02 | locus YBR279W, strain paf1, active compounds read low 1.01 | locus YCL011C, strain gbp2, active compounds read low 1.01 | locus YCL016C, strain dcc1, active compounds read low 0.995 | locus YCL061C, strain MRC1 (second series), active compounds read low 1 and 1.02 | locus YCL061C, strain MRC1, active compounds read low 1.02 | locus YCL069W, strain vba3, active compounds read low 1.01 | locus YCR088W, strain abp1, active compounds read low 1.01 | locus YDL005C, strain med2, active compounds read low 1.01 | locus YDL040C, strain nat1, active compounds read low 1.01 | locus YDR001C, strain nth1, active compounds read low 1.02 | locus YDR069C, strain doa4, active compounds read low 1.01 | locus YDR137W, strain rgp1, active compounds read low 1.02 | locus YDR150W, strain NUM1, active compounds read low 1 | locus YDR159W, strain sac3, active compounds read low 0.992 | locus YDR195W, strain ref2 1.02 | locus YDR297W, strain sur2, active compounds read low 1.01 | locus YDR334W, strain swr1, active compounds read low 1.04 | locus YDR335W, strain msn5, active compounds read low 1.01 | locus YDR363W, strain ESC2, active compounds read low 1.01 and 0.959 | locus YDR392W, strain spt3, active compounds read low 1.02 | locus YEL003W, strain gim4, active compounds read low 1.03 | locus YEL037C, strain rad23, active compounds read low 1.01 | locus YEL061C, strain CIN8 (second series), active compounds read low 1.02 | locus YER002W, strain NOP16, active compounds read low 0.992 and 1.01 | locus YER015W, strain faa2, active compounds read low 1.01 | locus YER016W, strain bim1, active compounds read low 1.01 | locus YER111C, strain swi4, active compounds read low 1.03 | locus YER155C, strain BEM2 (second series), active compounds read low 1.05 | locus YFR010W, strain ubp6, active compounds read low 1.02 | locus YGL167C, strain pmr1, active compounds read low 1.02 | locus YGL173C, strain kem1, active compounds read low 1.01 | locus YGL227W, strain vid30, active compounds read low 1 | locus YGL240W, strain doc1, active compounds read low 1.02 | locus YGL253W, strain hxk2, active compounds read low 1.02 | locus YGR078C, strain PAC10, active compounds read low 1.02 and 1.01 | locus YGR229C, strain SMI1, active compounds read low 1.08 | locus YHR013C, strain ard1, active compounds read low 0.965 | locus YHR027C, strain rpn1, active compounds read low 1.01 | locus YHR030C, strain SLT2, active compounds read low 1.01 | locus YHR079C, strain IRE1, active compounds read low 1.02 | locus YHR142W, strain chs7, active compounds read low 1.05 | locus YJL092W, strain hpr5, active compounds read low 1.01 | locus YJL095W, strain BCK1 (second series), active compounds read low 1 | locus YJL095W, strain BCK1, active compounds read low 0.967 | locus YJL115W, strain asf1, active compounds read low 1.01 | locus YJL129C, strain trk1, active compounds read low 1.01 | locus YJL154C, strain vps35, active compounds read low 1.01 | locus YJL164C, strain tpk1, active compounds read low 0.997 | locus YJL166W, strain qcr8, active compounds read low 1.01 | locus YJR066W, strain TOR1, active compounds read low 0.996 | locus YJR075W, strain HOC1, active compounds read low 1.01 and 1 | locus YKL160W, strain elf1, active compounds read low 1.01 | locus YKR026C, strain gcn3, active compounds read low 1.01 | locus YKR091W, strain srl3, active compounds read low 1.02 | locus YLL001W, strain dnm1, active compounds read low 1.02 | locus YLL026W, active compounds read low 1.01 | locus YLL041C, strain sdh2, active compounds read low 1.01 | locus YLR027C, strain aat2, active compounds read low 1.01 | locus YLR113W, strain HOG1, active compounds read low 0.976 | locus YLR221C, strain rsa3, active compounds read low 0.972 | locus YLR258W, strain gsy2, active compounds read low 1 | locus YLR262C, strain YPT6 (second series), active compounds read low 1 | locus YLR320W, strain mms22, active compounds read low 0.997 | locus YLR342W, strain FKS1, active compounds read low 1.01 | locus YLR357W, strain rsc2, active compounds read low 1.07 | locus YLR370C, strain arc18, active compounds read low 1.01 | locus YLR384C, strain iki3, active compounds read low 1.01 | locus YML120C, strain ndi1, active compounds read low 1.01 | locus YMR058W, strain fet3, active compounds read low 1.02 | locus YMR125W, strain sto1, active compounds read low 1.07 | locus YMR129W, active compounds read low 1.01 | locus YMR205C, strain PFK2, active compounds read low 1.02 | locus YMR231W, strain pep5, active compounds read low 1.01 | locus YMR263W, strain SAP30, active compounds read low 1 | locus YMR307W, strain GAS1, active compounds read low 1.01 | locus YNL071W, strain lat1, active compounds read low 1.01 | locus YNL128W, strain TEP1, active compounds read low 0.995 | locus YNL175C, strain NOP13, active compounds read low 1.02 and 1.01 | locus YNL183C, strain NPR1, active compounds read low 1.01 | locus YNL197C, strain WHI3, active compounds read low 1 and 1.01 | locus YNL209W, strain ssb2, active compounds read low 1 | locus YNL224C, strain SQS1, active compounds read low 1.01 and 1.02 | locus YNL248C, strain rpa49, active compounds read low 1.04 | locus YNL322C, strain KRE1 (second series), active compounds read low 1 | locus YNL322C, strain KRE1, active compounds read low 1.01 | locus YNR049C, strain mso1, active compounds read low 1.01 | locus YOR001W, strain rrp6, active compounds read low 1.02 | locus YOR070C, strain gyp1, active compounds read low 1.01 | locus YOR080W, strain dia2, active compounds read low 1.02 | locus YOR083W, strain WHI5 (second series), active compounds read low 1.02 and 0.993 | locus YOR083W, strain WHI5, active compounds read low 1.01 | locus YOR106W, strain vam3, active compounds read low 1.03 | locus YOR231W, strain MKK1, active compounds read low 1.01 | locus YOR265W, strain rbl2, active compounds read low 1.02 | locus YOR270C, strain vph1, active compounds read low 1.06 | locus YOR290C, strain snf2, active compounds read low 1.01 | locus YPL051W, strain arl3, active compounds read low 1 | locus YPL078C, strain atp4, active compounds read low 1.06 | locus YPL106C, strain sse1, active compounds read low 0.985 | locus YPL240C, strain hsp82, active compounds read low 0.993 | locus YPL256C, strain CLN2, active compounds read low 1.02
